Several values for one entry are separate records, joined by “and”; a condition that tells them apart may be missing. Equal entries are not always repeated. Records with an inconclusive call do not appear. Activity calls are given as the source filed them. The call rests on the fitted dose curve; in most records, active means well fitted curve in the direction sought with a large enough effect; inconclusive means small, poorly fitted or top-dose-only effect, or another doubt; inactive means no such curve, though single readings can be large; an effect the other way counts as inactive or inconclusive.
Assays:
[1] = test system: CRL-7250; experiment: Cytotoxic Profiling of Annotated Libraries Using Quantitative High-Throughput Screening (AID 1296008); details: Five cell lines viability, CellTiter-Glo ATP luminescence, 48-72 h; max response: active compounds read low; further: nearly all actives have a fitted effect of over 60% in size; on max response: on the % scale 0 is the no-effect control and ±100 the full control effect
Summary of the method: (§1)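 Cells exposed to compounds for 48 or 72 hr at 37 degrees Celsius. Viability read as ATP-coupled luminescence with CellTiter-Glo after 10 min at room temperature.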

[2] = test system: HEK293; experiment: as above; details: Five cell lines viability, CellTiter-Glo ATP luminescence, 48-72 h; max response: active compounds read low
Summary of the method: as §1

[3] = test system: HaCat; experiment: as above; details: Five cell lines viability, CellTiter-Glo ATP luminescence, 48-72 h; max response: active compounds read low
Summary of the method: as §1

[4] = test system: KB-3-1; experiment: as above; details: Five cell lines viability, CellTiter-Glo ATP luminescence, 48-72 h; max response: active compounds read low
Summary of the method: as §1

[5] = test system: NIH3T3; experiment: as above; details: Five cell lines viability, CellTiter-Glo ATP luminescence, 48-72 h; max response: active compounds read low
Summary of the method: as §1

[6] = test system: HACAT; experiment: qHTS assay to identify novel small-molecules to repurpose for Merkel cell carcinoma treatment (AID 1296009); details: MCC and control cell lines, CellTiter-Glo viability, 72 h; at 44.8 µM (top of the series) unless noted; further: nearly all actives have a fitted effect of over 60% in size
Summary of the method: (§2)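 Cells were incubated with compound for 72 hr at 37 degree celsius before CellTiter-Glo addition. Luminescence was normalized with no-cell wells as full cytotoxicity and DMSO as baseline.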

[7] = test system: HEK293T; experiment: as above; details: MCC and control cell lines, CellTiter-Glo viability, 72 h; at 44.8 µM (top of the series) unless noted
Summary of the method: as §2

[8] = test system: MCC-13; experiment: as above; details: MCC and control cell lines, CellTiter-Glo viability, 72 h; series mostly up to 46 µM
Summary of the method: as §2

[9] = test system: MCC-26; experiment: as above; details: MCC and control cell lines, CellTiter-Glo viability, 72 h; series mostly up to 46 µM
Summary of the method: as §2

[10] = test system: MKL-1; experiment: as above; details: MCC and control cell lines, CellTiter-Glo viability, 72 h; series mostly up to 46 µM
Summary of the method: as §2

[11] = test system: MKL-2; experiment: as above; details: MCC and control cell lines, CellTiter-Glo viability, 72 h; series mostly up to 46 µM
Summary of the method: as §2

[12] = test system: UISO; experiment: as above; details: MCC and control cell lines, CellTiter-Glo viability, 72 h; series mostly up to 46 µM
Summary of the method: as §2

[13] = test system: WaGa; experiment: as above; details: MCC and control cell lines, CellTiter-Glo viability, 72 h; series mostly up to 46 µM
Summary of the method: as §2

[14] = test system: C33A; experiment: Primary qHTS to identify gynecologic anti-cancer compounds using libraries of approved drugs and bioactive compounds (AID 1345084); details: Gynecologic cancer cell panel viability, ATPlite luminescence, 48 h; series mostly up to 57.5 µM; further: on the % scale 0 is the no-effect control and ±100 the full control effect; nearly all actives have a fitted effect of over 55% in size
Summary of the method: (§3)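 Luminescence from the ATPlite ATP-monitoring reagent indicates viable cell number; lower signal means cytotoxicity. Cells received compound 16 h after seeding and were exposed for 48 h across five concentrations.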

[15] = test system: CASKI; experiment: as above; details: Gynecologic cancer cell panel viability, ATPlite luminescence, 48 h; series mostly up to 57.5 µM
Summary of the method: as §3

[16] = test system: Es-2; experiment: as above; details: Gynecologic cancer cell panel viability, ATPlite luminescence, 48 h; series mostly up to 57.5 µM
Summary of the method: as §3

[17] = test system: TAB165; experiment: qHTS profiling for inhibitors of Plasmodium falciparum proliferation (AID 504749);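 further: 0% = DMSO vehicle and full inhibition = artemisinin control; nearly all actives have a fitted effect of over 60% in size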; details: P. falciparum in erythrocytes, SYBR Green DNA, 72 h; series mostly up to 28.7 µM
Summary of the method: (§4)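 Readout was DNA-dye fluorescence from lysed cultures, ex 485/em 535 nm. Parasitized red cells had grown 72 h with compound; data scaled between 0.29 uM artemisinin and DMSO wells and corrected using vehicle-only plates.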

[18] = test system: W2; experiment: as above; details: P. falciparum in erythrocytes, SYBR Green DNA, 72 h; series mostly up to 28.7 µM
Summary of the method: as §4

[19] = test system: CAOV3; experiment: Primary qHTS to identify gynecologic anti-cancer compounds using libraries of approved drugs and bioactive compounds (AID 1345084); details: Gynecologic cancer cell panel viability, ATPlite luminescence, 48 h; series mostly up to 57.5 µM; further: on the % scale 0 is the no-effect control and ±100 the full control effect; nearly all actives have a fitted effect of over 55% in size
Summary of the method: as §3

[20] = test system: NIH3T3; experiment: qHTS assay to identify novel small-molecules to repurpose for Merkel cell carcinoma treatment (AID 1296009); details: MCC and control cell lines, CellTiter-Glo viability, 72 h; at 44.8 µM (top of the series) unless noted; further: nearly all actives have a fitted effect of over 60% in size
Summary of the method: as §2

C=CCn1c(=O)n([C@@H]2O[C@H](CO)[C@@H](O)[C@H]2O)c2nc(N)[nH]c(=O)c21
inactive: max response [1] -6.63% | outcome [2] | outcome [3] | max response [4] 17% | max response [5] 4.38% | outcome [6] | outcome [7] | Potency [8] | Potency [9] | Potency [10] | Potency [11] | Potency [12] | Potency [13] | Potency [14] | Potency [15] | Potency [16]

O=C1OC(OC(=O)c2cccnc2Nc2cccc(C(F)(F)F)c2)c2ccccc21 (stereo not given)
inactive: Potency [17] | Potency [18] | max response [1] 1.85% | outcome [2] | outcome [3] | max response [4] 7.28% | max response [5] -3.9% | outcome [6] | outcome [7] | Potency [8] | Potency [9] | Potency [10] | Potency [11] | Potency [12] | Potency [13] | Potency [14] | Potency [19] | Potency [15] | Potency [16]

Oc1cccc(O)c1
inactive: Potency [17] | Potency [18] | max response [1] -6.09% | outcome [2] | outcome [3] | max response [4] -21.4% | outcome [5] | outcome [6] | outcome [7] | Potency [8] | Potency [9] | Potency [10] | Potency [11] | outcome [20] | Potency [12] | Potency [13] | Potency [14] | Potency [19] | Potency [15] | Potency [16]

O=C1O[C@H]([C@@H](O)CO)C(O)=C1O
inactive: Potency [17] | Potency [18] | max response [1] 0.399% | outcome [2] | outcome [3] | max response [4] -6.89% and 6.42% | outcome [5] | outcome [6] | outcome [7] | Potency [8] | Potency [9] | Potency [10] | Potency [11] | outcome [20] | Potency [12] | Potency [13] | Potency [14] | Potency [15] | Potency [16]

[O-][n+]1cccc(CO)c1
inactive: Potency [17] | Potency [18] | max response [1] -1.91% | outcome [2] | outcome [3] | max response [4] 4.61% | outcome [5] | outcome [6] | outcome [7] | Potency [8] | Potency [10] | Potency [11] | outcome [20] | Potency [12] | Potency [13] | Potency [14] | Potency [19] | Potency [15] | Potency [16]

O=C(O)COc1nn(Cc2ccccc2)c2ccccc12
inactive: Potency [17] | max response [1] -2.07% | outcome [2] | outcome [3] | max response [4] -3.25% | max response [5] 2.16% | outcome [6] | outcome [7] | Potency [8] | Potency [9] | Potency [10] | Potency [11] | Potency [12] | Potency [13] | Potency [14] | Potency [15] | Potency [16]

C[C@H]1O[C@H](O[C@H]2[C@H](O)[C@@H](O)[C@@H](O[C@H]3[C@H](O)[C@@H](O)[C@H](O)O[C@@H]3CO)O[C@@H]2CO)[C@H](O)[C@@H](O)[C@@H]1N[C@H]1C=C(CO)[C@@H](O)[C@H](O)[C@H]1O
inactive: outcome [1] | outcome [2] | outcome [3] | max response [4] -3.3% | outcome [5] | outcome [6] | outcome [7] | Potency [8] | Potency [9] | Potency [10] | Potency [11] | outcome [20] | Potency [12] | Potency [13] | Potency [14] | Potency [15] | Potency [16]

OCC(CO)N[C@H]1C[C@](O)(CO)[C@@H](O)[C@H](O)[C@H]1O
inactive: max response [1] -4.94% | outcome [2] | outcome [3] | max response [4] -14.4% | max response [5] 3.34% | outcome [6] | outcome [7] | Potency [8] | Potency [9] | Potency [10] | Potency [11] | Potency [12] | Potency [13] | Potency [14] | Potency [19] | Potency [15] | Potency [16]

Cc1cccc(C)c1NC(=O)CN(CC(=O)O)CC(=O)O
inactive: Potency [17] | max response [1] 0.46% | outcome [2] | outcome [3] | max response [4] 2.9% | max response [5] -7.57% | outcome [6] | outcome [7] | Potency [8] | Potency [9] | Potency [10] | Potency [11] | Potency [12] | Potency [13] | Potency [14] | Potency [15] | Potency [16]

CCCCOC(=O)c1ccc(O)cc1
inactive: Potency [17] | max response [1] 0.245% | outcome [2] | outcome [3] | max response [4] 0.659% | max response [5] -12.6% | outcome [6] | outcome [7] | Potency [8] | Potency [9] | Potency [10] | Potency [11] | Potency [12] | Potency [13] | Potency [14] | Potency [15] | Potency [16]

O=S(=O)(O)NC1CCCCC1
inactive: Potency [17] | max response [1] -7.57% | outcome [2] | outcome [3] | max response [4] -17.7% | max response [5] 1.01% | outcome [6] | outcome [7] | Potency [8] | Potency [9] | Potency [10] | Potency [11] | Potency [12] | Potency [13] | Potency [14] | Potency [19] | Potency [15] | Potency [16]

CCCCCCCCCCCCOS(=O)(=O)O
inactive: Potency [17] | Potency [18] | outcome [1] | outcome [2] | outcome [3] | max response [4] 16.2% | outcome [5] | outcome [6] | outcome [7] | Potency [8] | Potency [9] | Potency [10] | Potency [11] | outcome [20] | Potency [12] | Potency [13] | Potency [14] | Potency [19] | Potency [15] | Potency [16]

CCC(=O)Nc1ccc(O)cc1
inactive: Potency [17] | Potency [18] | max response [1] -0.238% | outcome [2] | outcome [3] | max response [4] 18.3% | max response [5] 0.658% | outcome [6] | outcome [7] | Potency [8] | Potency [9] | Potency [10] | Potency [11] | Potency [12] | Potency [13] | Potency [14] | Potency [19] | Potency [15] | Potency [16]
